Several values for one entry are separate records, joined by “and”; a condition that tells them apart may be missing. Equal values may be shown once. Hit rate of the full screen: of about 360,000 compounds, about 17,000 (4.7%) were called active. About 5% were inconclusive and are not listed. The sample as a whole holds a higher share of actives than the screen did. A number with no mark means an inactive call. No stated cut-off is given here; in the data, active means activity change below about -50%; inconclusive means mostly about -30% to -49%; inactive means weaker than that.
Assay: qHTS for Inhibitors of Inflammasome Signaling: IL-1-beta AlphaLISA Primary Screen
Conditions: THP-1 LPS/ATP IL-1B secretion, 16 h; at 57.5 µM, active compounds read low
In short: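 THP-1 cells pretreated 1 hr with compounds (up to 57.5 uM final), then stimulated with LPS (250 ng/mL final) plus ATP (1.25 mM final); secreted IL-1B measured by AlphaLISA after 16 hr, decreased signal indicating inhibition.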
On the % scale 0 is the no-effect control and ±100 the full control effect.

Structure (SMILES)	activity change
CO/N=C(\N)c1ccc([N+](=O)[O-])cc1	-10.8%
COc1ccc(-c2nc3ccc(Br)cn3c2Cc2ccc(C)cc2)cc1OC	-15.5%
Cc1ccc(O)c(CNc2nc3ccccc3[nH]2)c1	-5.71%
CCOc1cc(-c2cc(-c3ccc(NC(C)=O)cc3)nc(N)c2C#N)ccc1O	-53.1% (active)
Cc1cc(C(=O)COc2ccccc2Cl)c(C)n1C1CC1	0%
CSc1ncnc2c1ncn2CC(=O)C1CCC2C3CCC4=CC(=O)CCC4(C)C3CCC12C (stereo not given)	-64.8% (active)
CCCCc1c(-c2ccc(Br)cc2)ncn1CCc1ccccc1OC	-93.2% (active)
O=C(NCc1ccc(F)cc1)c1cc(C2CCCCN2C(=O)c2cccs2)on1 (stereo not given)	-12.4%
CCc1ccc(NC(=O)CN2C(=O)COc3ccc(S(=O)(=O)N4CCCC4)cc32)cc1	-54.9% (active)
Nc1cccc2c1C(=O)N(Cc1nnc(-c3ccccc3Br)o1)C2=O	-5.13%
CCCCOCCCNC(=O)C[C@@H]1C[C@@]2(C(=O)OC)CCCCC=C2N(CCC2=CCCCC2)C1=O	-57.4% (active)
CCc1ccc(C(CNc2nc(C(F)(F)F)nc3ccccc23)N(C)C)cc1 (stereo not given)	-104% (active)
CN(C)c1ccc(S(=O)(=O)NCC(=O)NCC2CCCCC2)cc1[N+](=O)[O-]	8.52%
COc1cccc(-c2cnc3c(NC(C)=O)cc(-c4cccc(NC(C)=O)c4)cn23)c1	10.8%
COc1ccccc1CNC(=O)c1cc(-c2cc(Cl)ccc2C)n[nH]1	-16.3%
O=C(C=CC(=O)Nc1ccc(F)cc1F)Nc1ccc(F)cc1F	36.7%
CCOc1ccc(CCN2C(=S)N([C@@H](CC(C)C)CN3CCC[C@@H]3CN3C(=S)NC[C@@H]3Cc3ccc(O)cc3)C[C@@H]2Cc2ccc(O)cc2)cc1	-64.1% (active)
COc1cccc(NC(=O)CSc2nccn(-c3ccc4c(c3)OCCO4)c2=O)c1	-15.5%
O=C1[C@H]2[C@@H](c3ccc(C(F)(F)F)cc3)N[C@]3(CCCN(Cc4ccc(Br)cc4)C3=O)[C@H]2C(=O)N1Cc1ccccc1	-13.1%
COc1ccccc1CNC(=O)CCCN1C(=O)NC2(CCCC2)C1=O	10.6%
COc1ccc(-c2nnc(-c3ccc4ccccc4c3)o2)cc1	-20.9%
COc1ccc(/C=C(\NC(=O)c2ccc(OC)c(OC)c2)C(=O)NCCc2c[nH]c3ccccc23)cc1	-11.1%

Structure (SMILES)	activity change
c1ccc2c(NCC3CCCO3)nc(-c3ccncc3)nc2c1 (stereo not given)	-27.3%
Nc1cc(=O)n(Cc2ccccc2)c(=O)n1Cc1ccccc1	-0.791%
COc1cccc(/C=C/C(=O)OCC(=O)N2CCN(c3ccccc3)CC2)c1	-25.8%
C/C(CC(=O)Nc1cccc(F)c1)=N\NC(=O)C(=O)NC1CCCCC1	-10.5%
CC(C)c1cc(C(=O)NC2CCCCCC2)c2ccccc2n1	0.331%
CCCNC(=O)C1(C)CCN(Cc2csc(-c3ccc(Cl)cc3)n2)C1 (stereo not given)	-26.3%
COC(=O)C(Cc1c[nH]c2ccccc12)NC(=O)CCNC(=O)c1ccco1 (stereo not given)	19.3%
c1ccc2c(NC3C4CC5CC(C4)CC3C5)nc(N3CCOCC3)nc2c1 (stereo not given)	-79.7% (active)
O=C(Cn1cc(C(F)(F)F)ccc1=O)Nc1ccc2c(c1)OCCO2	-6.35%
Cc1ccc2cc(CN(c3ccc(C)c(C)c3)S(C)(=O)=O)c(=O)[nH]c2c1	-25.8%
COc1cc(/C=C2\Oc3ccc(C#Cc4ccc(O)cc4)cc3C2=O)cc(OC)c1	-79.1% (active)
CCCCc1c(-c2ccc(Cl)cc2)ncn1CCc1ccccc1OC	-109% (active)
CCCCNC(=O)CCn1c(=O)c2ccccc2n(Cc2cc(C)ccc2C)c1=O	-9.41%
CC1(C(=O)Nc2cccc3c2CCCC3)CCN1C(=O)C1(c2ccccc2)CC1 (stereo not given)	2.24%
O=C(NCc1ccccc1Cl)c1csc([C@@H]2O[C@H](CO)[C@@H](O)[C@H]2O)n1	6.54%
Clc1ccc(-c2cccc3nccn23)cc1	34.4%
Cc1ccc(S(=O)(=O)N2CCC(=O)N([C@H](COCc3ccccc3)C(C)C)CC2)cc1	29.8%
Cc1ccc(S(=O)(=O)N(C)C)cc1NC(=O)CN1c2cccc3cccc(c23)S1(=O)=O	12.6%
CC(C)(c1ccccc1)c1ccc(OCCN)cc1	-93.8% (active)
CCOC(=O)C1=CC[C@@H](c2ccncc2)N(S(=O)(=O)c2ccc(C)cc2)C1	57.8%
O=c1c(-c2ccc(Cl)cc2)[n+]([O-])c2ccccc2n1OCc1nc2ccccc2[nH]1	14.2%
C[C@@H]1Cn2cnc(C(=O)Nc3ccc(CNC(=O)OC(C)(C)C)cc3)c2C(=O)N1	-13.5%

Structure (SMILES)	activity change
CC(=O)Nc1ccc(NC(=O)COC(=O)c2ccccc2C(=O)c2ccccc2)cc1	-29.6%
CC(=O)OCC(C)n1c(=O)c2ccccc2n1C(C)=O (stereo not given)	21.8%
S=C(Nc1ccccc1)Nc1ccc2ccccc2c1	-11.8%
CN(C)c1ccc(/C=C/C(=O)c2ccc(C(C)(C)C)cc2)cc1[N+](=O)[O-]	-95.8% (active)
Cc1nccn1-c1ccc(NC(=O)[C@H]2O[C@@H](n3cnc4c(N)ncnc43)[C@H](O)[C@@H]2O)cc1	-25.6%
C=CCSc1nc(Cc2ccc(Cl)cc2)nc2ccccc12	-12.9%
COc1ccc(C2Nc3ccccc3C(=O)N2c2ccc(F)cc2)cc1Cn1nnc2ccccc21 (stereo not given)	-12.7%
O=P(c1ccc2c(c1)OCCO2)(N1CCOCC1)N1CCOCC1	8.69%
Cc1cc(C)cc(C(=O)NC(CC(N)=O)c2ccc(N3CCC(N4CCCCC4)CC3)c([N+](=O)[O-])c2)c1 (stereo not given)	-16.2%
Cc1ccc(-c2ccc(/C=N/NC(=O)CN3CCOCC3)o2)cc1[N+](=O)[O-]	-11%
COC(=O)[C@@]12C[C@@H](CC(=O)N3CCC(c4ccccc4)CC3)C(=O)N(Cc3ccccc3)C1=CCC(C)(C)C2	-70.2% (active)
CN(C)S(=O)(=O)c1cccc(NC(=O)Cc2ccsc2)c1	19.3%
O=C(/C=C/Sc1ncn[nH]1)c1ccc(Cl)cc1	-118% (active)
COc1ccc(NC(=O)C(=O)NCC(c2ccco2)N2CCc3ccccc3C2)cc1 (stereo not given)	5.37%
Cc1ccc2c(C)c(C(=O)N(C)Cc3ccncn3)oc2c1C	13.6%
CCCCC(=O)N1CC2(C)CN(C(=O)CCCC)CC(C)(C1)C2=O	14%
Cc1ccc(N(C(=O)Cc2cccs2)C(C(=O)NCC2CCCO2)c2ccncc2)cc1 (stereo not given)	-6.16%
CC(=O)c1cccc(-c2cnc3c(NC=O)cc(-c4ccc(N5CCN(C)CC5)cc4)cn23)c1	108%
Cn1nc(C(F)(F)F)c(C(=O)Nc2cccc(C(F)(F)F)c2)c1SCc1ccc(Cl)cc1	-81.8% (active)
O=C(Nc1cccc(Cc2ccccc2)c1)Nc1ccc2nc([C@@H]3O[C@H](CO)[C@@H](O)[C@H](O)[C@H]3O)[nH]c2c1	33.4%
CC(=O)N1CCc2c(sc(NC(=O)CCS(=O)(=O)c3ccccc3)c2C#N)C1	inactive
CC1CCN(c2ccc3c(c2)S(=O)(=O)c2cc(C(=O)O)ccc2C3=O)CC1	22%

Structure (SMILES)	activity change
Cc1ccc(-c2nnc(-n3nnc4ccccc43)c3ccccc23)cc1	55.9%
Cc1ccc(N(Cc2cc(=O)[nH]c3ccccc23)C(=O)CCl)cc1	-99.5% (active)
CC1(Cc2ccccc2C#N)C(=O)Nc2ccc(-c3ccc4[nH]ccc4c3)cc21 (stereo not given)	90.5%
Cn1cnc(S(=O)(=O)N2C[C@@H](O)COC[C@@H]3O[C@H](CC(=O)NC4CCC4)CC[C@H]32)c1	3.76%
Cc1cc(C)cc(NC(=O)C2CCCN(S(=O)(=O)c3ccc4[nH]c(=O)ccc4c3)C2)c1 (stereo not given)	-11.9%
C[C@]12C=CC(=O)C=C1CC[C@@H]1[C@@H]2C(=O)C[C@@]2(C)[C@H]1CC[C@]2(O)C(=O)CO	-14.3% and -7.83%
CC(C)(C)c1ccc(/C=C/C(=O)NCCCn2ccnc2)cc1	-13.5%
C[C@@H]1CN([C@@H](C)CO)C(=O)CCCn2nncc2CO[C@@H]1CN(C)S(=O)(=O)c1ccc(-c2ccccc2)cc1	-3.91%
O=C(Nc1ccccc1)c1ccccc1Br	9.09%
CN(C)CCNC(=O)Nc1cccc(Cl)c1Cl	2.19%
Cc1cc(C)c(S(=O)(=O)NCC(c2ccc3c(c2)OCO3)N2CCOCC2)c(C)c1 (stereo not given)	0%
CC(C)Nc1nc(NCCOc2ccccc2Cl)c2sccc2n1	-90.6% (active)
Cc1cccc(C)c1NC(=O)C(c1ccc(C(F)(F)F)cc1)n1c(=O)c(-c2ccco2)nc2ccccc21 (stereo not given)	-1.25%
CN(C(=O)COC(=O)c1cc(=O)[nH]c2ccccc12)C1CCCCC1	0%
O=S(=O)(NCCc1ccccn1)c1cc(Cl)cc(Cl)c1O	0%
NC(N)=Nc1nc(-c2ccccc2)c2cc(Cl)ccc2n1	-81.6% (active)
CC(=O)c1cccc(NC(=S)N2CCCC2)c1	24.4%
CCOc1cc(/C=C(/C#N)c2ccc(Cl)cc2)cc(Cl)c1OCC(=O)O	31.7%
NC(=S)NN=Cc1ccc(OC(=O)COc2cc(Cl)c(Cl)cc2Cl)cn1	119%
